Assay results published in PubChem BioAssay.
Entries with a potency or affinity are not part of this list. Records with an inconclusive call do not appear. Calls of active or inactive are those of the source. Unless noted, the rule behind the calls is not given here.

Assays:
[1] = cytotoxicity in PAX8-dependent RMG-1 cells, dose response, cell-based, cherry-pick (AID 687029;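 active = signal drop whose fitted half-maximal concentration is at most twice the top valid dose, in every test run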;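 note: cells exposed to compound for 96 hours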); settings: RMG-1 viability, CellTiterGlo ATP luminescence, 96 h; series mostly up to 35 µM
[2] = cytotoxicity in IOSE-T80 ovarian epithelial cells, dose response, selectivity assay for PAX8 inhibitor project, cell-based, cherry-pick (AID 687032;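 active = fitted half-maximal concentration for viability loss no higher than twice the top valid dose, in every repeat run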;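 note: cells exposed to compound for 96 h before reading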); settings: CellTiterGlo ATP luminescence, 96 h; series mostly up to 35 µM
[3] = inhibitors of CMV-promoter luciferase reporter, dose response, counter-screen for Pax8 inhibitor project, cell-based, HEK293, luminescence, dry powder (AID 743020;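 active = signal-lowering compounds whose fitted half-maximal concentration is at or below twice the top tested dose in every run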;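 note: HEK293 cells stably expressing the CMV luciferase reporter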); settings: SteadyGlo luminescence, 24 h; series mostly up to 35 µM
[4] = non-specific cell cytotoxicity, dose response, cytotoxicity control for PAX8 inhibitor project, plate reader, dry powder samples (AID 743021); settings: cell line, non-specific cytotoxicity counter-screen; series mostly up to 35 µM
[5] = IGROV1 ovarian cancer cell cytotoxicity, dose response, PAX8 inhibitor project, plate reader, dry powder samples (AID 743043); settings: series mostly up to 35 µM;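 note: more negative means fewer viable cells or more cytotoxicity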
[6] = IOSE-T80 ovarian epithelial cell cytotoxicity, dose response, cytotoxicity control for PAX8 inhibitor project, plate reader, dry powder samples (AID 743045); settings: IOSE-T80 ovarian epithelial cells; series mostly up to 35 µM;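 note: more negative values mean more cell killing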
[7] = A2780 ovarian cancer cell cytotoxicity, dose response, cytotoxicity control, plate reader, dry powder samples (AID 743046); settings: series mostly up to 35 µM
[8] = cytotoxicity in OVCAR8 ovarian cancer cells, dose response, PAX8 project, cell-based, plate reader, dry powder samples (AID 743197); settings: series mostly up to 35 µM

Measured: outcome

COc1ccc(S(=O)(=O)Nc2ccc3c(c2)CC(=O)N([C@@H](C)CO)C[C@@H](C)[C@H](CN(C)Cc2ccc(C(F)(F)F)cc2)O3)cc1
not listed: [8]
inactive: all other assays above

O=C(Nc1ccc(C(F)(F)F)cc1)Nc1ccc2c(c1)[C@H]1C[C@@H](CC(=O)N3CCc4ccccc4C3)O[C@@H](CO)[C@H]1O2
not listed: [8]
inactive: all other assays above

COc1ccccc1C(=O)Nc1ccc2c(c1)C(=O)N(C)[C@@H]1CC[C@@H](CC(=O)NCc3ccc(Cl)c(Cl)c3)O[C@H]1CO2
not listed: [8]
inactive: all other assays above

C[C@@H]1CCCCO[C@@H](CN(C)C(=O)c2ccccc2)[C@H](C)CN([C@H](C)CO)C(=O)c2cc(NC(=O)Nc3ccc(C(F)(F)F)cc3)ccc2O1
not listed: [8]
inactive: all other assays above

C[C@H](CO)N1C[C@H](C)[C@H](CN(C)Cc2ccc(C(F)(F)F)cc2)OCCCC[C@H](C)Oc2ccc(NS(=O)(=O)c3ccc(F)cc3)cc2C1=O
not listed: [8]
inactive: all other assays above

Cc1ccc(S(=O)(=O)Nc2ccc3c(c2)C(=O)N([C@H](C)CO)C[C@@H](C)[C@H](CN(C)Cc2ccc(Cl)c(Cl)c2)OCCCC[C@H](C)O3)cc1
not listed: [8]
inactive: all other assays above

C[C@@H]1CN([C@H](C)CO)C(=O)c2cc(NC(=O)Nc3cccc4ccccc34)ccc2O[C@@H]1CN(C)C(=O)Nc1cccc2ccccc12
not listed: [8]
inactive: all other assays above

COc1cccc(C#Cc2ccc3c(c2)O[C@@H](CN(C)C(=O)c2ccccn2)[C@H](C)CN([C@@H](C)CO)S3(=O)=O)c1
not listed: [8]
inactive: all other assays above

C[C@@H]1CCCCO[C@@H](CN(C)C(=O)Nc2ccc(C(F)(F)F)cc2)[C@H](C)CN([C@H](C)CO)C(=O)c2cc(NS(=O)(=O)c3ccc(Cl)cc3)ccc2O1
not listed: [8]
inactive: all other assays above

C[C@H]1CN([C@@H](C)CO)S(=O)(=O)c2ccc(C#Cc3ccncc3)cc2O[C@H]1CN(C)C(=O)C1CCCCC1
not listed: [8]
inactive: all other assays above

C[C@@H]1CN([C@H](C)CO)S(=O)(=O)c2ccc(C#CC3CCCC3)cc2O[C@H]1CN(C)Cc1cccnc1
not listed: [8]
inactive: all other assays above

C[C@@H]1CN([C@@H](C)CO)C(=O)Cc2cc(NC(=O)Cc3cn(C)c4ccccc34)ccc2O[C@H]1CN(C)Cc1ccc(Oc2ccccc2)cc1
not listed: [8]
inactive: all other assays above

C[C@H](CO)N1C[C@H](C)[C@H](CN(C)S(=O)(=O)c2ccc(Cl)cc2)OCCCC[C@H](C)Oc2ccc(NS(=O)(=O)c3ccc(Cl)cc3)cc2C1=O
not listed: [8]
inactive: all other assays above

C[C@@H]1CN([C@H](C)CO)S(=O)(=O)c2ccc(-c3ccc(C#N)cc3)cc2O[C@@H]1CN(C)Cc1cccc(F)c1
not listed: [8]
inactive: all other assays above

C[C@@H]1CN([C@H](C)CO)C(=O)c2cc(NC(=O)Nc3ccc(C(F)(F)F)cc3)ccc2O[C@@H](C)CCCCO[C@H]1CN(C)C(=O)NC1CCCCC1
not listed: [8]
inactive: all other assays above

C[C@H]1CCCCO[C@H](CN(C)C(=O)C2CCCCC2)[C@@H](C)CN([C@@H](C)CO)C(=O)c2cc(NS(=O)(=O)c3ccc(Cl)cc3)ccc2O1
not listed: [8]
inactive: all other assays above

C[C@@H]1CN([C@H](C)CO)C(=O)c2cc(NC(=O)Nc3ccc(F)cc3)ccc2O[C@@H](C)CCCCO[C@H]1CN(C)C(=O)Nc1ccc(C(F)(F)F)cc1
not listed: [8]
inactive: all other assays above

CC(C)CC1NC(=S)N(Cc2ccccc2)C1=O (stereo unspecified)
not listed: [8]
inactive: all other assays above

C[C@H](CO)N1C[C@H](C)[C@@H](CN(C)S(=O)(=O)c2cccc(F)c2)OCc2ccccc2-c2c(n(C)c3ccccc23)C1=O
not listed: [8]
inactive: all other assays above

C[C@@H]1CN([C@H](C)CO)C(=O)c2cc(NC(=O)c3ccccc3)ccc2O[C@@H](C)CCCCO[C@@H]1CN(C)Cc1ccc(C(F)(F)F)cc1
not listed: [8]
inactive: all other assays above

C[C@H]1CCCCO[C@H](CN(C)Cc2ccc(C(F)(F)F)cc2)[C@@H](C)CN([C@@H](C)CO)C(=O)c2cc(NS(=O)(=O)c3cccs3)ccc2O1
not listed: [8]
inactive: all other assays above

Cc1ccccc1-c1ccc2c(c1)O[C@H](CN(C)C(=O)Nc1ccc(C(F)(F)F)cc1)[C@@H](C)CN([C@H](C)CO)S2(=O)=O
not listed: [8]
inactive: all other assays above

C[C@@H]1CN([C@H](C)CO)C(=O)c2cc(NS(=O)(=O)c3ccccc3)ccc2O[C@@H](C)CCCCO[C@@H]1CN(C)CC1CCCCC1
not listed: [8]
inactive: all other assays above

COc1cccc(S(=O)(=O)N2CCCCN3[C@@H](CO)[C@@H](c4ccc(C#CCC(C)C)cc4)[C@@H]3C2)c1
inactive: all assays above

CC(C)CC#Cc1ccc2c(c1)O[C@H](CN(C)S(=O)(=O)c1ccc(F)cc1)[C@@H](C)CN([C@@H](C)CO)S2(=O)=O
not listed: [8]
inactive: all other assays above

C[C@@H]1CN([C@H](C)CO)C(=O)c2cc(NC(=O)Nc3ccc(C(F)(F)F)cc3)ccc2O[C@@H](C)CCCCO[C@H]1CN(C)S(=O)(=O)c1ccccc1
inactive: all assays above

Cc1ccc(-c2ccc([C@H]3[C@@H](CO)N4CCCCN(C(=O)Nc5cccc(F)c5)C[C@H]34)cc2)cc1
not listed: [7]
inactive: all other assays above

CS(=O)(=O)N1CC(=O)N2[C@H](CO)[C@H](c3ccc(C#CCC4CCCC4)cc3)[C@H]2C1
not listed: [7]
inactive: all other assays above

O=C(Cc1ccccc1)N1CC[C@H]2[C@H](CO)Nc3ccc(C4=CCCCC4)cc3[C@H]21
inactive: all assays above

C[C@H](O)C#Cc1ccc2c(c1)O[C@@H](CN(C)Cc1ccc(-c3ccccc3)cc1)[C@H](C)CN([C@H](C)CO)S2(=O)=O
not listed: [6] | [8]
inactive: all other assays above

C[C@@H]1CN([C@@H](C)CO)C(=O)c2cc(NS(=O)(=O)c3cccs3)ccc2O[C@@H](C)CCCCO[C@H]1CN(C)Cc1ccc(C(F)(F)F)cc1
inactive: all assays above

C[C@@H]1CCCCO[C@@H](CN(C)Cc2ccc(C(F)(F)F)cc2)[C@H](C)CN([C@@H](C)CO)C(=O)c2cc(NC(=O)Nc3ccc(F)cc3)ccc2O1
inactive: all assays above

COCC(=O)N1CCCCN2[C@H](C1)[C@@H](c1ccc(-c3ccc(C)cc3)cc1)[C@@H]2CO
inactive: all assays above

C[C@H](CO)N1C[C@H](C)[C@H](CN(C)CC2CCCCC2)Oc2ccc(NS(=O)(=O)c3ccc(Cl)cc3)cc2CC1=O
inactive: all assays above

C[C@@H]1CCCCO[C@H](CN(C)Cc2ccccc2)[C@H](C)CN([C@@H](C)CO)C(=O)c2cc(NC(=O)Nc3ccc(C(F)(F)F)cc3)ccc2O1
not listed: [6]
inactive: all other assays above
